Inconclusive results are not listed. Active and inactive are the calls of the source. The call rests on the fitted dose curve; in most records, active means well fitted cell-killing curve with a large enough effect; inconclusive means small, poorly fitted or top-dose-only effect, or effect the other way; inactive means flat fitted curve, though single readings scatter.
How the values were obtained:
Experiment in all cases: Primary qHTS to identify gynecologic anti-cancer compounds using libraries of approved drugs and bioactive compounds (AID 1345084); further: nearly all actives have a fitted effect of over 55% in size
Details in all cases: Gynecologic cancer cell panel viability, ATPlite luminescence, 48 h; series mostly up to 57.5 µM
[1] = system: OV90
Summary of the method: (§1)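 ATP-based viability (ATPlite), 1,000 cells/well, 16 h pre-incubation, 48 h compound at 37 C, 5% CO2, 15 min RT before read.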

[2] = system: PA-1
Summary of the method: as §1

[3] = system: SKOV3
Summary of the method: as §1

[4] = system: Tov-21-G
Summary of the method: as §1

[5] = system: Tov112D
Summary of the method: as §1

Measured: Potency

C=CC1(C)CC(O)C(C(=C)C(=O)OC)C(O)C1C(=C)CO (stereo not given)
inactive: all assays above

C=C1CC[C@@H]2[C@](C)(CO)[C@H](O)CC[C@@]2(C)[C@@H]1/C=C/C1=CCOC1=O
inactive: all assays above

CC[N+]1(C/C2=C/CCCCCC2)CCC(NC(=O)C2c3cc(Cl)ccc3Oc3ccc(Cl)cc32)CC1 (stereo not given)
inactive: all assays above

Reference: PubChem BioAssay (NCATS)
